HEK cytotox: HEK 293 cell cytotoxicity; HEK 293 viability, ATP luminescence (CellTiter-Glo), 48-72 h; Potency, µM (series often up to 115 µM), without a hit: at the highest dose activity change, negative = cytotoxicity, hits mostly inhibitors; 6.6% of 94,000 active; AID 1345083; active = well fitted curve in the direction sought with a large enough effect; inconclusive = small, poorly fitted or top-dose-only effect, or another doubt; inactive = no such curve, though single readings can be large; an effect the other way counts as inactive or inconclusive; note: % is set by controls: 0 for no effect and ±100 for the full control effect; nearly all actives have a fitted effect of over 60% in size
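CellTiter-Glo luminescence (cellular ATP) was read after 48 or 72 hr of compound exposure at 37 degree Celsius. Cells were HEK 293 plated at 250 cells/well.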
NIH3T3 tox: cytotoxic compounds in NIH 3T3 cells. Potency, µM (highest dose often 96.7 µM), without a hit: at the highest dose activity change, negative = cytotoxicity, most hits filed as inhibitors. 4.3% of 94,000 active. AID 1345082. NIH 3T3 viability, CellTiter-Glo ATP luminescence, 48-72 h; active = well fitted curve in the direction sought with a large enough effect; inconclusive = small, poorly fitted or top-dose-only effect, or another doubt; inactive = no such curve, though single readings can be large; an effect the other way counts as inactive or inconclusive; note: % is set by controls: 0 for no effect and ±100 for the full control effect; nearly all actives have a fitted effect of over 55% in size
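Cytotoxicity is measured as loss of cellular ATP: NIH 3T3 cells (400/well) are exposed to compound for 48 or 72 hr at 37 °C, then CellTiter-Glo luminescence is imaged after 10 min at room temperature.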
NPR1 antag: antagonists of human natriuretic peptide receptor Npr1; P16066; HEK293 hNpr1 GloSensor cGMP, ANP-stimulated luminescence; Potency, µM (series often up to 46.3 µM), without a hit: at the highest dose activity change, negative = inhibition, actives largely listed as inhibitors; 1.6% of 76,000 active; AID 1347048; note: % is set by controls: 0 for no effect and ±100 for the full control effect; nearly all actives have a fitted effect of over 60% in size
Target sequence (P16066 whole entry, looked up): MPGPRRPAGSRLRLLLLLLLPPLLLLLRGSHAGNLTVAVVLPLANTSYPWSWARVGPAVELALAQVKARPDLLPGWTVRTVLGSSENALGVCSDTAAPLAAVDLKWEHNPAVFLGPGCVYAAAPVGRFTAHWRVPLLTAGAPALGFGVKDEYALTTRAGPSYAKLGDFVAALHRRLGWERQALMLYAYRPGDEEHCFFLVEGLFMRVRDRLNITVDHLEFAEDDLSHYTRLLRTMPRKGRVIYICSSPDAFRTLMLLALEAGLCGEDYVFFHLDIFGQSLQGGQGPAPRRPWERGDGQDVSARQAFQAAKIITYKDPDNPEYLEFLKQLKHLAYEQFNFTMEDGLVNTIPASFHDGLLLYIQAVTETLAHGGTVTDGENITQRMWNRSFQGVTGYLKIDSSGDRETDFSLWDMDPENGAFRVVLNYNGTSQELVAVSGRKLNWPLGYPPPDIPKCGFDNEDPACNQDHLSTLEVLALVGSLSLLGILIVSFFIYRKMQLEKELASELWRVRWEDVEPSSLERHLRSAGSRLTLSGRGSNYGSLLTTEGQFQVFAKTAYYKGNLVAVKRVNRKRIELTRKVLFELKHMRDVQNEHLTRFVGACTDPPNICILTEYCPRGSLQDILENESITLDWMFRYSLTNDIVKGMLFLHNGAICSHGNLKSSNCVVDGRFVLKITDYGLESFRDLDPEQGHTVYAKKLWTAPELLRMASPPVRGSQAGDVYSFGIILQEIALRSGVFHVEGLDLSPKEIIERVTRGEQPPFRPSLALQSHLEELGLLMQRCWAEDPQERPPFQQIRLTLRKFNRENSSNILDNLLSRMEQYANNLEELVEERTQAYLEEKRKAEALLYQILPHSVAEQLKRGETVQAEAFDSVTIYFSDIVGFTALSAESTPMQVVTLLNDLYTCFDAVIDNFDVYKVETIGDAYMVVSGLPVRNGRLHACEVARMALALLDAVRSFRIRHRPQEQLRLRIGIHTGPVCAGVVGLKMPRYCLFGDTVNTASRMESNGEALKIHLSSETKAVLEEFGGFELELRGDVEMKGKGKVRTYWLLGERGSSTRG
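HEK293 cells stably expressing human Npr1 and cGMP GloSensor pGS-40F, loaded 2 h with 2% GloSensor reagent, given compound 30 min at room temperature. Luminescence read before and 20 min after 0.1 nM hNppA.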
Luciferase inh: inhibitors of firefly (Photinus pyralis) luciferase; Potency, µM (doses to about 115 µM), hits mostly inhibitors; purified P. pyralis luciferase, luminescence, biochemical; P08659; 2.5% of 76,000 active; active = well fitted curve in the direction sought with a large enough effect; inconclusive = small, poorly fitted or top-dose-only effect, or another doubt; inactive = no such curve, though single readings can be large; an effect the other way counts as inactive or inconclusive; note: % is set by controls: 0 for no effect and ±100 for the full control effect; nearly all actives have a fitted effect of over 65% in size
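Purified 10nM P. pyralis luciferase with 10uM D-luciferin and 10uM ATP in 50mM Tris acetate pH 7.5, 10mM Mg acetate, 0.01% Tween-20, 0.05% BSA. qHTS titration; luminescence read by CCD imager.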
Npr1 antag conf: hNpr1 antagonism, confirmation assay | Potency, µM (doses to about 57.6 µM), for inactives: top-dose activity change, negative = inhibition, usual class: inhibitors | 76% of 1,400 active | HEK293 hNpr1 cGMP GloSensor luminescence, ANP-stimulated | shares compounds with NPR1 antag; note: nearly all actives have a fitted effect of over 70% in size
Npr2 selectivity: selectivity test of Npr1 antagonists against human Npr2. shares compounds with NPR1 antag. HEK293 hNpr2 GloSensor cGMP luminescence, CNP-stimulated. Potency, µM (doses to about 57.6 µM), inactives show at the top dose activity change, negative = inhibition, most hits filed as inhibitors. 67% of 1,400 active. AID 1347046; note: nearly all actives have a fitted effect of over 70% in size
FLuc inh counter: FLuc enzyme inhibition, Npr1 counter-screen; shares compounds with NPR1 antag; purified FLuc enzyme, luminescence, Km substrate; Potency, µM (top dose mostly 57.6 µM), for the others: top-dose activity change, negative = inhibition, usual class: inhibitors; 0.7% of 1,400 active; AID 1347047; active = well fitted curve in the direction sought with a large enough effect; inconclusive = small, poorly fitted or top-dose-only effect, or another doubt; inactive = no such curve, though single readings can be large; an effect the other way counts as inactive or inconclusive; note: 0% is about no effect
GloSensor cGMP: reduces cGMP signal in GloSensor control cells. shares compounds with NPR1 antag. HEK293 GloSensor cGMP, SNP-stimulated, luminescence. Potency, µM (top dose mostly 57.6 µM), for inactives: top-dose activity change, negative = inhibition, usual class: inhibitors. 69% of 1,400 active; note: % is set by controls: 0 for no effect and ±100 for the full control effect; nearly all actives have a fitted effect of over 70% in size
An asterisk follows results filed as active; i = inactive; ? = inconclusive; . = no result shown; ! = a repeat was not active; [ ] = remark or other dose. Compounds with a hit are over-represented: about 11% of the library has one in this group of screens. Unless noted, calls come from the whole dose curve. Potency is the fitted concentration of half-maximal effect.

SMILES	HEK cytotox	NIH3T3 tox	NPR1 antag	Luciferase inh	Npr1 antag conf	Npr2 selectivity	FLuc inh counter	GloSensor cGMP
O=C(N1CCCN(c2cc(-c3ccc(Cl)cc3)[nH]n2)CC1)C1(c2ccccc2)CC1	40µM*	35µM*	?	i	19µM*	19µM*	4%	17µM*
CCOc1ccccc1CN1CCN(C(=O)[C@H]2CCC[C@H]2NC(=O)c2ccncc2)CC1	i	i	-2%	i	.	.	.	.
COc1ccc(CNC(=O)Cn2c(-c3ccc(F)cc3)nc(C)c(CCO)c2=O)cc1	?	?	-4%	i	.	.	.	.
CCOc1ccc(C(=O)N2CCCN(S(C)(=O)=O)c3ccccc32)cc1OCC	-16%	-16%	0%	i	.	.	.	.
Cc1ccc(-c2cc(C(=O)NCc3cccc(Cl)c3)c3cnn(C)c3n2)cc1	3%	-24%	.	.	.	.	.	.
CCCn1cc(-c2ccncc2)cc1C(=O)NCc1ccc(OC)cc1	?	?	-14%	?	.	.	.	.
COc1ccc(-c2ccc3c(c2)C(=O)N2CCN(C(=O)c4cccc(F)c4)C[C@@H]2C(=O)N3)cc1	?	-31%	-7%	?	.	.	.	.
COc1ccc(-c2[nH]ncc2CN2CCCCCNC(=O)CC2c2ccccc2)cc1 (centres undefined)	?	?	4%	i	.	.	.	.
CC1(CNCc2ccccc2)COc2ccc(C(=O)NCc3cccs3)cc2N1 (centres undefined)	?	?	-11%[70.6 µM]	i	.	.	.	.
CN1Cc2ccc(NCc3ccccc3)nc2C(C)(C(=O)NCc2cccnc2)C1 (centres undefined)	?	?	-8%[70.6 µM]	i	.	.	.	.
COCCN1C(=O)[C@H]2CC[C@@H]1CN(c1ncnc3sc(C)c(C)c13)C2	?	?	?	i	.	.	.	.
COc1ccc(OC)c(CN2CCCn3nc(C)c(-c4ccccc4OCc4ccccc4)c32)c1	11µM*	8.9µM*	7.1µM*	i	14µM*	19µM*	-1%	12µM*
O=C(c1cc2ccccc2o1)N1CCCC2(CNS(=O)(=O)c3cccnc3O2)C1 (centres undefined)	i	-7%	.	.	.	.	.	.
CN(C)C(=O)C1=NOC2CN([S+](C)(=O)[O-])CC12 (centres undefined)	i	i	.	.	.	.	.	.
Cc1ccc(CN2C[C@@H](CO)[C@H](c3nc(-c4ccncc4)no3)C2)cc1	?	?	11µM*	i	24µM*	24µM*	-7%	24µM*
CC1=C[C@@H](CNC(=O)c2ccccc2)[C@H](C(C)C)C[C@H]1CC(=O)N1CCOCC1	-11%[172 µM]	-2%[138 µM]	3%[70.6 µM]	i	.	.	.	.
CC(C)c1nncn1C1CCN(S(=O)(=O)c2ccc(Br)s2)CC1	?	?	11µM*	i	24µM*	?	2%	22µM*
COc1ccccc1-c1cc(C(=O)N2CCN(c3ncccn3)CC2)nn2cccc12	i	i	.	.	.	.	.	.
CC(=O)N1CCN(C(=O)C2CCCCN2Cc2ccc(-c3cccs3)cc2)CC1 (centres undefined)	-30%	-19%	.	.	.	.	.	.
O=C(c1cc2n(n1)CC(c1ccc3c(c1)OCO3)OC2)N1CCCC1 (centres undefined)	?	?	0%	i	.	.	.	.
O=C(CN1C(=O)NC(c2ccccc2Cl)C2=C1COC2=O)Nc1ccc(C(F)(F)F)cc1 (centres undefined)	?	?	1%	i	.	.	.	.
COc1ccc(C(=O)NC(C(=O)N2CCCC2)C2CCN(C(=O)c3ccc(Cl)cc3)CC2)cc1 (centres undefined)	?	-8%	4%	i	.	.	.	.
Cc1cc(-c2cnc(Nc3ccc(F)cc3)c3c2CCO3)ccn1	?	?	-18%[70.6 µM]	i	.	.	.	.
CCNC(=O)CC1=CSC2=NC(C)=C(C(=O)Nc3ccccc3)C(c3ccc(F)cc3)N12 (centres undefined)	?	-12%	?	i	?	-28%	-2%	-18%
O=C(NCc1ccccc1)C1CCN(C(=O)c2ncn3c2COC(c2ccc(Cl)cc2)C3)CC1 (centres undefined)	11%	i	4%	?	.	.	.	.
SMILES	HEK cytotox	NIH3T3 tox	NPR1 antag	Luciferase inh	Npr1 antag conf	Npr2 selectivity	FLuc inh counter	GloSensor cGMP
COc1ccc(OC)c(CN2CCCn3nc(C)c(-c4ccnn4C(C)C)c32)c1	?	-18%[138 µM]	-18%[70.6 µM]	i	.	.	.	.
CCOC(=O)c1sc(NC(=O)C[C@H]2NC(=O)c3ccccc3NC2=O)nc1C	?	?	-12%	i	.	.	.	.
O=C(c1ccc(Cl)cc1Cl)N1CCN(c2cc(-c3ccccc3)[nH]n2)CC1	20µM*	32µM*	10µM*	i	14µM*	19µM*	1%	14µM*
COc1ccc(-c2noc(CC3CCN(C(=O)c4ccc(OC)nc4OC)CC3)n2)cc1	20µM*	?	4µM*	i	5.4µM*	8.6µM*	2%	6.1µM*
COc1ncccc1-c1cc2c(nc1-c1ccccc1)nc(C(=O)NCCN(C)C)n2C	?	?	-15%[70.6 µM]	i	.	.	.	.
COCc1noc(-c2ccc(N(C)CC3CC(=O)N(C(C)(C)C)C3)nc2)n1 (centres undefined)	?	?	11µM*	i	24µM*	?	-1%	22µM*
CC(C)c1cccc(NC(=O)C2CCN(C(=O)c3ncn4c3COC(c3ccc(F)cc3)C4)CC2)c1 (centres undefined)	?	-16%	11µM*	i	?	?	-3%	?
CC(C)S(=O)(=O)N1CC(Oc2ccc(-c3noc(-c4cccnc4)n3)cc2)C1	?	-24%	1.4µM*	i	22µM*	?	-14%	22µM*
N#Cc1ccc([S+](=O)([O-])N2CCC3(CC2)OCCN(CC2CC2)C3=O)cc1	-22%[172 µM]	?	18µM*	i	31µM*	?	5%[86.2 µM]	28µM*
COc1cccc([S+](=O)([O-])N2CCC3(CC2)C(=O)Nc2ccccc23)c1	?	?	13µM*	i	20µM*	20µM*	2%[86.2 µM]	16µM*
CCC(=O)N1CCN(c2nc3c(s2)CC(C(=O)Nc2ccc(F)cc2C)CC3)CC1 (centres undefined)	?	-16%	-16%	i	.	.	.	.
